About 79,000 compounds went through this panel and 15% of them were active in at least one assay; those are over-represented in the sample as a whole. Activity calls are given as the source filed them. Rule as the data show it: active = growth inhibition above about 70%; inactive = the rest.
Key:
[1] = NCI Yeast Anticancer Drug Screen. Data for the rad52 strain (AID 147);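 also: 0% = growth of vehicle-treated control cultures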; settings: S. cerevisiae rad52 mutant growth inhibition, active compounds read high
In short: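 Measured: yeast growth inhibition. System: strain with a defined DNA damage repair alteration. Reference: vehicle-treated control cultures.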

[2] = NCI Yeast Anticancer Drug Screen. Data for the wt1 strain (AID 149);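 also: 0% = growth of vehicle-treated wt1 cultures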; settings: S. cerevisiae wt1 strain (SPY 50644) growth inhibition, active compounds read high
In short: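 Using yeast strain wt1, compound-induced growth inhibition was determined against vehicle-treated cultures.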

[3] = NCI Yeast Anticancer Drug Screen. Data for the rad50EPP+ strain (AID 151);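 also: 0% = growth of vehicle-treated control cultures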; settings: S. cerevisiae rad50 mutant strain, active compounds read high
In short: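 One strain with a rad50 alteration (rad50EPP+) was compound-treated, its growth then compared to that of vehicle controls.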

[4] = NCI Yeast Anticancer Drug Screen. Data for the mgt1 strain (AID 153); settings: S. cerevisiae mgt1 mutant growth inhibition, active compounds read high
In short: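 After exposure of the mgt1 yeast mutant to compound, growth was measured and reported as inhibition compared with vehicle controls.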

[5] = NCI Yeast Anticancer Drug Screen. Data for the rad50 strain (AID 155);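 also: 0% = growth of vehicle-only cultures of the same strain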; settings: S. cerevisiae rad50 strain growth inhibition, active compounds read high
In short: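 Relative growth inhibition (compound vs vehicle) was measured in yeast with a defined repair-gene alteration.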

[6] = NCI Yeast Anticancer Drug Screen. Data for the mec2-1 strain (AID 157); settings: S. cerevisiae mec2-1 strain, active compounds read high
In short: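 Test agents were screened against the mec2-1 yeast strain, with defined DNA repair or cell cycle alteration. Growth was scored as inhibition against vehicle-only controls.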

[7] = NCI Yeast Anticancer Drug Screen. Data for the sgs1 mgt1 strain (AID 161);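 also: 0% = growth of cultures given vehicle only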; settings: S. cerevisiae sgs1 mgt1 strain, active compounds read high
In short: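 Mutant yeast exposed to compound; growth scored against vehicle-only wells.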

[8] = NCI Yeast Anticancer Drug Screen. Data for the CLN2oe strain (AID 163);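 also: 0% = growth of vehicle-only control cultures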; settings: S. cerevisiae CLN2oe strain, active compounds read high
In short: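 Here, growth inhibition in a cell-cycle-altered yeast strain after compound exposure was quantified against vehicle control growth.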

[9] = NCI Yeast Anticancer Drug Screen. Data for the cln2 rad14 strain (AID 165);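 also: 0% = growth equal to vehicle treated cultures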; settings: S. cerevisiae cln2 rad14 strain, active compounds read high
In short: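 Growth of compound-exposed yeast (cln2 rad14 genotype) measured and expressed as inhibition relative to vehicle.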

[10] = NCI Yeast Anticancer Drug Screen. Data for the bub3 strain (AID 167); settings: S. cerevisiae bub3 mutant strain, active compounds read high
In short: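 Screening used yeast with an engineered genetic alteration affecting cell cycle control. Compound-exposed cultures were compared with vehicle cultures, and reduced growth was taken as inhibition.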

[11] = NCI Yeast Anticancer Drug Screen. Data for the wt2 strain (AID 169);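 also: 0% = growth of vehicle-treated yeast cultures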; settings: S. cerevisiae wt2 strain growth inhibition, active compounds read high
In short: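 Genetically defined yeast strains from a DNA-repair/cell-cycle panel were used. Compound-exposed yeast growth was measured, and the inhibition was calculated relative to vehicle treatment.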

[12] = NCI Yeast Anticancer Drug Screen. Data for the sgs1 strain (AID 173);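 also: 0% = growth of vehicle-only control cultures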; settings: S. cerevisiae sgs1 mutant, active compounds read high
In short: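 Relative growth inhibition, referenced to vehicle, was determined in a yeast strain with a defined alteration affecting DNA damage repair or cell cycle control after compound exposure.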

[13] = NCI Yeast Anticancer Drug Screen. Data for the mlh1 rad18 strain (AID 175); settings: S. cerevisiae mlh1 rad18 strain growth inhibition, active compounds read high
In short: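 In this whole-cell yeast screen, a strain with altered DNA damage repair is challenged with compound, and its growth is measured against matched vehicle-treated controls.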

[14] = NCI Yeast Anticancer Drug Screen. Data for the rad18 strain (AID 177); settings: S. cerevisiae rad18 mutant growth inhibition, active compounds read high
In short: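 Screen uses a yeast strain with a defined lesion in DNA damage repair; compound effect is read as loss of growth compared to untreated vehicle cultures.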

[15] = NCI Yeast Anticancer Drug Screen. Data for the rad14 strain (AID 159);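 also: 0% = growth of vehicle-treated control cultures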; settings: S. cerevisiae rad14 strain growth inhibition, active compounds read high
In short: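 Screen for anticancer potential: a yeast strain altered in DNA damage repair is grown with compound, and reduced growth is quantified against vehicle controls.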

[16] = NCI Yeast Anticancer Drug Screen. Data for the mlh1 strain (AID 171);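 also: 0% = growth of vehicle-treated control cultures of the same strain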; settings: S. cerevisiae mlh1 strain growth inhibition, active compounds read high
In short: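 Here the genetically defined yeast mutant is grown with each compound, and the extent to which its growth falls below that of vehicle-exposed cells is reported.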

[17] = at 5.0 µM (retest, dose inferred, filed as 0.5)
[18] = at 50.0 µM (retest, dose inferred, filed as 5.0)

Measured: growth inhibition

COC(=O)C(Cl)(Cl)N=Nc1c(Cl)cc(Cl)c(C)c1Cl
inactive: [1]; at 1.2 µM -14% | [2]; at 1.2 µM -12% | [2]; at 3.7 µM 52% | [3]; at 1.2 µM 12% | [4]; at 1.2 µM -50% | [4]; at 3.7 µM 20% | [5]; at 1.2 µM -34% | [5]; at 3.7 µM 46% | [5]; [17] 49% | [6]; at 1.2 µM -40% | [6]; at 3.7 µM 68% | [6]; [17] 54% | [7]; [17] 14% | [7]; [18] 69% | [8]; at 1.2 µM 36% | [8]; at 3.7 µM 22% | [9]; [17] 2% | [9]; [18] -66% | [10]; at 1.2 µM -32% | [10]; at 3.7 µM 11% | [10]; [17] 5% | [10]; [18] -28% | [11]; at 1.2 µM -3% | [12]; at 1.2 µM 10% | [13]; [17] 59% | [14]; at 1.2 µM 28%
active: [1]; at 3.7 µM 83% | [1]; at 11.0 µM 97% | [1]; at 33.0 µM 98% | [1]; at 100.0 µM 97% | [2]; at 11.0 µM 99% | [2]; at 33.0 µM 99% | [2]; at 100.0 µM 99% | [3]; at 3.7 µM 83% | [3]; at 11.0 µM 99% | [3]; at 33.0 µM 99% | [3]; at 100.0 µM 99% | [4]; at 11.0 µM 96% | [4]; at 33.0 µM 98% | [4]; at 100.0 µM 99% | [5]; at 11.0 µM 96% | [5]; at 33.0 µM 92% | [5]; [18] 99% | [5]; at 50.0 µM 92.5% | [5]; at 100.0 µM 96% | [6]; at 11.0 µM 97% | [6]; at 33.0 µM 98% | [6]; [18] 99% | [6]; at 50.0 µM 91.3% | [6]; at 100.0 µM 98% | [7]; at 50.0 µM 91.9% | [8]; at 11.0 µM 97% | [8]; at 33.0 µM 99% | [8]; at 100.0 µM 99% | [9]; at 50.0 µM 88.2% | [10]; at 11.0 µM 92% | [10]; at 33.0 µM 98% | [10]; at 50.0 µM 93.2% | [10]; at 100.0 µM 98% | [11]; at 3.7 µM 89% | [11]; at 11.0 µM 99% | [11]; at 33.0 µM 99% | [11]; at 100.0 µM 99% | [12]; at 3.7 µM 88% | [12]; at 11.0 µM 87% | [12]; at 33.0 µM 99% | [12]; at 100.0 µM 100% | [13]; [18] 99% | [13]; at 50.0 µM 93.2% | [14]; at 3.7 µM 87% | [14]; at 11.0 µM 96% | [14]; at 33.0 µM 98% | [14]; at 100.0 µM 99%

C=COC(=O)N[C@H]1CCc2cc(OC)c(OC)c(OC)c2-c2ccc(SC)c(=O)cc21
active: [1]; at 100.0 µM 75% | [5]; at 100.0 µM 88% | [15]; at 100.0 µM 93% | [8]; at 100.0 µM 80% | [11]; at 100.0 µM 76% | [16]; at 100.0 µM 84% | [12]; at 100.0 µM 73% | [14]; at 100.0 µM 75%
inactive: [1]; at 1.2 µM -2% | [1]; at 3.7 µM 1% | [1]; at 11.0 µM 6% | [1]; at 33.0 µM 14% | [2]; at 1.2 µM -2% | [2]; at 3.7 µM -2% | [2]; at 11.0 µM -3% | [2]; at 33.0 µM -2% | [2]; at 100.0 µM 18% | [3]; at 1.2 µM -8% | [3]; at 3.7 µM -2% | [3]; at 11.0 µM -3% | [3]; at 33.0 µM -6% | [3]; at 100.0 µM -2% | [4]; at 1.2 µM -5% | [4]; at 3.7 µM -8% | [4]; at 11.0 µM -4% | [4]; at 33.0 µM 13% | [4]; at 100.0 µM 64% | [5]; at 1.2 µM 1% | [5]; at 3.7 µM 4% | [5]; [17] -6% | [5]; at 11.0 µM 10% | [5]; at 33.0 µM 20% | [5]; [18] 34% | [5]; at 50.0 µM 38.5% | [15]; at 1.2 µM -1% | [15]; at 3.7 µM -1% | [15]; at 11.0 µM 6% | [15]; at 33.0 µM 19% | [7]; [17] -9% | [7]; [18] 42% | [7]; at 50.0 µM 38% | [8]; at 1.2 µM -4% | [8]; at 3.7 µM -2% | [8]; at 11.0 µM -12% | [8]; at 33.0 µM -10% | [9]; [17] 3% | [9]; [18] 6% | [9]; at 50.0 µM 20.4% | [10]; at 1.2 µM -3% | [10]; at 3.7 µM -6% | [10]; [17] -3% | [10]; at 11.0 µM -6% | [10]; at 33.0 µM 4% | [10]; [18] 67% | [10]; at 50.0 µM 34.2% | [10]; at 100.0 µM 58% | [11]; at 1.2 µM -3% | [11]; at 3.7 µM -4% | [11]; at 11.0 µM -3% | [11]; at 33.0 µM 1% | [16]; at 1.2 µM 1% | [16]; at 3.7 µM -1% | [16]; at 11.0 µM 0% | [16]; at 33.0 µM 12% | [12]; at 1.2 µM -2% | [12]; at 3.7 µM -3% | [12]; at 11.0 µM 1% | [12]; at 33.0 µM 14% | [13]; [17] -8% | [13]; [18] 30% | [13]; at 50.0 µM 29.1% | [14]; at 1.2 µM -2% | [14]; at 3.7 µM 0% | [14]; at 11.0 µM 3% | [14]; at 33.0 µM 13%

CCC(C)(C)c1ccc(Oc2ccccc2)c(N)c1
active: [1]; at 11.0 µM 96% | [1]; at 33.0 µM 99% | [1]; at 100.0 µM 98% | [2]; at 11.0 µM 97% | [2]; at 33.0 µM 99% | [2]; at 100.0 µM 98% | [3]; at 33.0 µM 84% | [3]; at 100.0 µM 90% | [4]; at 11.0 µM 96% | [4]; at 33.0 µM 99% | [4]; at 100.0 µM 99% | [5]; at 11.0 µM 94% | [5]; at 33.0 µM 98% | [5]; at 50.0 µM 90.5% | [5]; at 100.0 µM 99%
inactive: [1]; at 1.2 µM -21% | [1]; at 3.7 µM -4% | [2]; at 1.2 µM -15% | [2]; at 3.7 µM -12% | [3]; at 1.2 µM 3% | [3]; at 3.7 µM 36% | [3]; at 11.0 µM 66% | [4]; at 1.2 µM -16% | [4]; at 3.7 µM -1% | [5]; at 1.2 µM -33% | [5]; at 3.7 µM -6% | [5]; [17] 42% | [5]; [18] 51% | [6]; at 1.2 µM -40% | [6]; at 3.7 µM -24%

Reference: PubChem BioAssay (NCI)
